SW480 rerep: A quantitative high throughput screen for small molecules that induce DNA re-replication in SW480 colon adenocarcinoma cells; SW480 DNA re-replication, Hoechst DNA content imaging, 48 h; Potency, µM (highest dose often 46.1 µM), for the others: at the top dose re-replication activation, hits mostly activators; 340,000 tested, 1.8% active; AID 624297, 2012; also: % of control where 0% means no effect; nearly all actives have a fitted effect of over 55% in size
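Readout is total intensity of Hoechst-stained nuclei, excited at 405 nm and collected at 500-530 nm. Compound treatment lasted 48 hr at 37 C in 5% CO2 before staining.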
KB-V1 cytotox: qHTS assay for MDR1-selective chemotherapeutics: Primary screen using the drug-selected MDR subline cells KB-V1; KB-V1 MDR cells viability, CellTiter-Glo, 72 h; Potency, µM (doses to about 46.1 µM), most hits filed as cytotoxic; 400,000 tested, 3.4% active; also: % is scaled to controls: 0 for no effect and ±100 for the full control effect; nearly all actives have a fitted effect of over 60% in size
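Potencies derive from concentration-effect curves fitted to normalized luminescence (CellTiter-Glo) of KB-V1 cells treated for 72 h at 37 degrees C in phenol-red-free DMEM containing 10% FBS.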
ELG1 repair inh: qHTS screen for small molecules that inhibit ELG1-dependent DNA repair in human embryonic kidney (HEK293T) cells expressing luciferase-tagged ELG1; AID 504467, 2011; 330,000 tested, 2.3% active; Potency, µM (series often up to 46.1 µM), for the others: at the top dose activity change, negative = inhibition, actives largely listed as inhibitors; HEK293T ELG1-luciferase reporter, luminescence, 16 h; DNA damage induced by 5-fluorouridine; also: % is scaled to controls: 0 for no effect and ±100 for the full control effect; nearly all actives have a fitted effect of over 55% in size
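Cells (2,000 per well) received 5-fluorouridine plus test compound or DMSO and were incubated 16 hr at 37 °C, 5% CO2. Luciferase activity was read by luminescence 30 min after ONE-Glo addition; signal suppression marked inhibition of damage-induced ELG1 function.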
MCF10A rereplic: A quantitative high throughput screen for small molecules that induce DNA re-replication in MCF 10a normal breast cells. 350,000 tested, 2.9% active. MCF 10A DNA re-replication, Hoechst nuclear intensity, 48 h. AID 624296, 2012. Potency, µM (top dose mostly 46.1 µM), inactives show top-dose activity, positive = re-replication, usual class: activators; also: % of control where 0% means no effect; nearly all actives have a fitted effect of over 50% in size
KB-3-1 cytotox: qHTS assay for MDR1-selective chemotherapeutics: Primary screen using the parental adenocarcinoma cell KB-3-1 | KB-3-1 viability, CellTiter-Glo ATP luminescence, 72 h | Potency, µM (top dose mostly 46.1 µM), usual class: cytotoxic | 400,000 tested, 1.4% active | AID 1347075, 2019; also: % is scaled to controls: 0 for no effect and ±100 for the full control effect; nearly all actives have a fitted effect of over 60% in size
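Here the drug-naive KB-3-1 line serves as comparator for MDR sub-line selectivity; cells received compound titrations, 72 h at 37 °C, then CellTiter-Glo readout.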
Numbers without * were called inactive; i = inactive; ? = inconclusive; . = no result shown. Most compounds without a hit are left out; they make up all but 8.1% or so of the library. Calls follow the shape of the dose curve; as a rule, active = well fitted curve in the direction sought with a large enough effect; inconclusive = small, poorly fitted or top-dose-only effect, or another doubt; inactive = no such curve, though single readings can be large; an effect the other way counts as inactive or inconclusive. Potency is read from the fitted curve at half-maximal effect.

SMILES | SW480 rerep | KB-V1 cytotox | ELG1 repair inh | MCF10A rereplic | KB-3-1 cytotox
CC1CCN(c2nc3ccccc3nc2SCC(=O)Nc2ccccc2C(C)C)CC1 | . | i | . | . | i
CCN(CC)C(=O)c1oc2ccc(S(=O)(=O)N3CC(C)CC(C)C3)cc2c1C (stereo unspecified) | -21% | ? | ? | ? | i
CC(C)Oc1ccc(S(=O)(=O)N2CCOCC2)cc1NC(=O)c1ccc(N2CCCC2=O)cc1 | 2% | i | -7% | 2% | i
Cc1ccc(CNC(=O)c2cc(=O)c3cc(C)cc(C)c3o2)cc1 | . | i | . | . | i
CCOc1ccc(NC(=O)N2CCC(N3CCCCC3)CC2)cc1 | . | i | . | . | i
COCCCN(C(=O)c1ccco1)c1nc(-c2cc(OC)ccc2OC)cs1 | -2% | 1.8µM* | ? | 24% | i
Cc1ccccc1C(=O)OCC(=O)Nc1cccc(S(=O)(=O)N2CCCCC2)c1 | . | i | . | . | i
Cc1cc(C)nc(SCC(=O)Nc2ccc(S(=O)(=O)NC(C)(C)C)cc2)n1 | 1% | 21µM* | ? | -3% | i
Cc1ccc(C(NC(=O)N2CCCCC2)=C(Cl)Cl)cc1F | 6.5µM* | i | ? | 16µM* | i
Cc1ccc(C)c(N(CC(=O)Nc2ccccc2C(=O)NCc2ccco2)S(=O)(=O)c2ccccc2)c1 | 14% | ? | 23µM* | 13% | ?
COc1ccc(OC)c(C2CC(c3ccccc3)=NN2C(=S)Nc2ccccc2)c1 (stereo unspecified) | 4.6µM* | i | 11% | 4.1µM* | i
CS(=O)(=O)c1ncc(Cl)c(C(=O)Nc2ccc3ccccc3c2)n1 | 1.2µM* | i | ? | ? | i
Cc1cccc(C)c1N=C1NN=C(c2ccccc2F)CS1 | . | 18µM* | 4% | 6% | ?
O=S(=O)(c1cccs1)N1CCN(CC(O)COc2cccc(Br)c2)CC1 (stereo unspecified) | ? | 15µM* | 21µM* | 14% | ?
COc1ccc(C2=NS(=O)(=O)N(C)C(C(=O)NCc3ccccc3)=C2)cc1OC | 0% | i | ? | -5% | i
CCOC(=O)c1c(NC(=O)c2ccc(OC)c(OC)c2)sc2c1CCCCC2 | . | i | . | . | i
CSc1ncc(C(=O)Nc2cc(C)cc(C)c2)c(-c2ccccc2)n1 | . | i | . | . | i
O=C(COC(=O)/C=C/C(=O)OCC(=O)NC12CC3CC(CC(C3)C1)C2)NC12CC3CC(CC(C3)C1)C2 | 18µM* | i | ? | 5.2µM* | ?
CSc1cccc(NS(=O)(=O)c2ccc(C(C)=O)cc2)c1 | ? | i | 7.3µM* | 0% | ?
O=C(COc1ccc([N+](=O)[O-])cc1)N(Cc1ccccc1)Cc1ccccc1 | -1% | 18µM* | ? | 1% | i
O=[N+]([O-])c1ccc(N2CCOCC2)cc1NC(c1ccccc1)c1ccccc1 | 1% | 16µM* | 0% | 14% | i
O=C(CNC(=O)c1ccccc1Br)N/N=C/c1cc(Br)ccc1O | 7.3µM* | i | ? | ? | i
COC(=O)c1ccccc1NC(=O)c1cc2sccc2n1C | 3% | i | 4% | ? | i
CC(C)c1nnc(NC(=O)Cc2ccccc2[N+](=O)[O-])s1 | -135% | 23µM* | ? | ? | i
Cc1nn(Cc2ccc(F)cc2)c(C)c1NC(=O)c1nn(C)cc1Cl | 1% | 9.2µM* | -20% | -1% | i
SMILES | SW480 rerep | KB-V1 cytotox | ELG1 repair inh | MCF10A rereplic | KB-3-1 cytotox
O=C(CCCn1c(=S)[nH]c2cc3c(cc2c1=O)OCO3)N1CCN(c2ccccc2)CC1 | -8% | i | -3% | 1% | i
CCOc1ccc(NC(=O)CN(C)C(=O)COc2cccc3c2OC(C)(C)C3)cc1OCC | ? | i | -6% | -2% | i
COc1ccccc1N1CCN(S(=O)(=O)c2ccc(F)cc2)CC1 | 0% | 13µM* | -2% | 0% | i
O=C(NCC(=O)N1CC=C(c2ccccc2)CC1)c1ccc(OC(F)F)cc1 | ? | 13µM* | ? | 8.2µM* | ?
C=CCn1c(CCNC(=O)c2cccs2)nnc1SCC(=O)c1cccc([N+](=O)[O-])c1 | ? | i | -24% | ? | i
COc1ccccc1Sc1nc(-c2ccccn2)ncc1OC | ? | i | 23µM* | -3% | ?
O=C(NCc1ccccc1Cl)c1cnc2sc(N3CCCCC3)nn2c1=O | . | i | . | . | i
CC(=O)Nc1ccc(CN2C(=O)C(CCc3ccccc3)ON=C2c2cnccn2)cc1 (stereo unspecified) | . | i | . | . | i
Cc1c(C(=O)NCc2ccccc2Cl)sc2nc3n(c(=O)c12)CCCCC3 | . | i | . | . | i
CCC(c1nnnn1C(C)(C)C)N(Cc1ccco1)Cc1cc2cccc(C)c2[nH]c1=O (stereo unspecified) | 2% | 23µM* | ? | 9% | i
Nc1ccc(-n2c(N)c(C(=O)NCc3ccc4c(c3)OCO4)c3nc4ccccc4nc32)cc1 | 21µM* | i | . | 16µM* | i
Cc1nn(C(C)C(=O)NCc2ccccc2F)c(=O)c2nn(-c3ccccc3)c(C)c12 (stereo unspecified) | -13% | i | 1% | -1% | i
CN1CCN(C(c2ccccn2)c2cc(Cl)c3cccnc3c2O)CC1 (stereo unspecified) | ? | i | 2% | 15% | i
O=C1NC2(CCCCC2)C(=O)N1CC(=O)N1CCc2ccccc21 | 9% | i | 0% | -28% | i
Cc1cc(NC(=O)c2ccc(Cl)cc2)no1 | -10% | i | ? | 6% | i
Cc1ccc(-n2nnnc2SCC(=O)NC2CCS(=O)(=O)C2)c(C)c1 (stereo unspecified) | -65% | i | 7% | -1% | i
CCCC(=O)N1CCN(c2nc3ccc(Br)cc3s2)CC1 | 23% | i | ? | ? | ?
O=C(C1CC1)N1CCc2cc(Br)cc(S(=O)(=O)N3CCN(c4cccc(C(F)(F)F)c4)CC3)c21 | . | ? | . | . | i
COc1ccc(CNC(=O)c2sc(=O)n(Cc3cc(Cl)ccc3OC)c2C)cc1 | . | ? | . | . | i
CCOc1ccc(C(=O)COC(=O)Cc2n[nH]c(=O)c3ccccc23)cc1 | 2.6µM* | 4.6µM* | ? | 1.6µM* | 4.1µM*
CCOC(=O)C1=C(C)NC2=C(C(=O)CCC2)C1c1cccs1 (stereo unspecified) | -6% | i | 15% | 3% | i
O=C1CC(c2ccccc2)Cc2[nH]c(=O)c(-c3nc(-c4ccc(F)cc4)cs3)cc21 (stereo unspecified) | . | i | . | . | 4.6µM*
COc1ccc(NS(=O)(=O)c2cccc(C(=O)N/N=C/c3c(F)c(F)c(F)c(F)c3F)c2)cc1 | ? | i | . | 18µM* | i
